What all share (assay): qHTS profiling for inhibitors of Plasmodium falciparum proliferation (AID 504749); note: nearly all actives have a fitted effect of over 60% in size
Holding throughout (conditions): P. falciparum in erythrocytes, SYBR Green DNA, 72 h; series mostly up to 28.7 µM
Background: In qHTS, concentration-response curves come from the screen itself.

Experiment [1] has as its system CP185. Summed up: (§1)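 Infected RBCs, 0.3% parasitemia/2.5% Hct final; cpd 72 h, 37 C, 5% CO2; lysis buffer with saponin/triton/SYBR Green I, o/n RT dark; FI 485/535; norm. to artemisinin (0.29 uM) and DMSO.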
The test system of experiment [2] is CP192. A digest of the protocol:
as §1

In experiment [3] the test system is CP194. Summed up: as §1
Experiment [4] has as its system CP201. A digest of the protocol:
as §1

Experiment [5] relates to CP211. Summed up: as §1
The test system of experiment [6] is CP215. A digest of the protocol:
as §1

Experiment [7] deals with CP217. A digest of the protocol: as §1
The test system of experiment [8] is CP237. A digest of the protocol: as §1
Experiment [9] concerns CP238. Summed up: as §1
Experiment [10] has as its system CP250. Summed up: as §1
The subject of experiment [11] is CP252. Summed up: as §1
Experiment [12] has as its system CP256. A digest of the protocol: as §1
The subject of experiment [13] is CP260. Summed up:
as §1

The test system of experiment [14] is CP262. A digest of the protocol:
as §1

Experiment [15] deals with CP265. A digest of the protocol: as §1
Experiment [16] concerns CP266. A digest of the protocol: as §1
Experiment [17] deals with CP268. Summed up:
as §1

Experiment [18] deals with CP269. A digest of the protocol: as §1
In experiment [19] the test system is CP191. A digest of the protocol:
as §1

In experiment [20] the test system is CP247. A digest of the protocol:
as §1

SMILES strings stand for the structures. Inconclusive results are not listed. The source made the active and inactive calls. Calls come from the whole dose curve; as a rule, active = well fitted inhibition curve with a large enough effect; inconclusive = small, poorly fitted or top-dose-only effect; inactive = flat fitted curve, though single readings scatter.
Potency is the fitted concentration of half-maximal effect.

Take `Cc1cc2nc3c(=O)[nH]c(=O)nc-3n(CC(O)C(O)C(O)CO)c2cc1C` (stereo not drawn): the compound was called inactive in experiment [1], in experiment [12] and in [14]. The Potency entry in experiment [2], in experiment [3], in experiment [4], in experiment [5], in experiment [6] and in experiment [7] was “inactive” each time. Besides, the Potency entry in experiment [8], in experiment [9], in experiment [10], in experiment [11], in experiment [13] and in experiment [15] was “inactive” in each case. Besides, the Potency result in [16], in experiment [17] and in experiment [18] was “inactive” each time.
`Fc1ccc(C(c2ccc(F)cc2)N2CCN(CC=Cc3ccccc3)CC2)cc1`: the Potency entry in experiment [2] is “inactive”. In experiment [14], the compound was classed as inactive.
With `CC(C)CN(C[C@@H](O)[C@H](Cc1ccccc1)NC(=O)O[C@H]1CO[C@H]2OCC[C@H]21)S(=O)(=O)c1ccc(N)cc1`, the call in [1], in experiment [19], in experiment [20], in experiment [12] and in experiment [14] was inactive. Moreover, the Potency result in [2], in experiment [3], in experiment [4], in [5], in experiment [6] and in [7] was “inactive” in each case. Besides, the Potency entry in experiment [8], in experiment [9], in experiment [10], in experiment [11], in [13] and in experiment [15] was “inactive” each time. Moreover, the Potency result in experiment [16], in [17] and in experiment [18] was “inactive” each time.
As to `O=C(O)c1nc(=O)[nH]c(=O)[nH]1`, the result in experiment [1], in [19], in experiment [20], in experiment [12] and in experiment [14] was inactive. The Potency entry in experiment [2], in experiment [3], in experiment [4], in experiment [5], in experiment [7] and in experiment [8] was “inactive” each time. Besides, the Potency result in [9], in experiment [10], in experiment [11], in experiment [13], in experiment [15] and in experiment [16] was “inactive” each time. The Potency result in [17] and in [18] was “inactive” throughout.
With `O=C1C(CCC(O)c2ccc(F)cc2)C(c2ccc(O)cc2)N1c1ccc(F)cc1` (stereo not drawn), the call in [1], in [19], in experiment [20], in experiment [12] and in [14] was inactive. Further, the Potency result in [2], in [3], in experiment [4], in experiment [5], in [6] and in experiment [7] was “inactive” throughout. Moreover, the Potency result in [8], in experiment [9], in experiment [10], in experiment [11], in [13] and in [15] was “inactive” throughout. Besides, the Potency entry in experiment [16], in [17] and in [18] was “inactive” in each case.
In the case of `CN1CCN2c3ncccc3Cc3ccccc3C2C1` (stereo not drawn), the compound was classed as inactive in experiment [1], in experiment [19], in experiment [20], in experiment [12] and in [14]. Also, the Potency entry in [4], in experiment [6], in [7], in [8], in experiment [9] and in experiment [10] was “inactive” each time. Moreover, the Potency result in experiment [11], in [13], in [15], in experiment [16], in experiment [17] and in experiment [18] was “inactive” in each case.
As to `COc1c(C)c2c(c(O)c1CC=C(C)CCC(=O)OCCN1CCOCC1)C(=O)OC2`, the Potency in experiment [2] is 8.49 µM (active); in experiment [3] it was 6.75 µM (active); in experiment [4], 13.5 µM (active); in experiment [5] it was 6.01 µM (active); in experiment [6], 6.01 µM (active); in experiment [7], 7.94 µM (active). For the same compound, the Potency in [8] was 8.91 µM (active); in [9], 7.94 µM (active); in experiment [10], 7.94 µM (active); in [11], 8.91 µM (active); in experiment [13], 11.2 µM (active); in experiment [15], 7.94 µM (active). The values for the Potency in experiment [16], in [17] and in experiment [18] were 12 µM (active), 12 µM (active) and 8.49 µM (active), respectively.
With `COc1ccnc(CS(=O)c2nc3ccc(OC(F)F)cc3[nH]2)c1OC` (stereo not drawn), the result in experiment [1], in [19], in experiment [20], in [12] and in experiment [14] was inactive. For the same compound, the Potency entry in experiment [2], in [3], in experiment [4], in [5], in experiment [6] and in experiment [7] was “inactive” throughout. Also, the Potency entry in [8], in experiment [9], in experiment [10], in experiment [11], in experiment [13] and in experiment [15] was “inactive” each time. Also, the Potency result in experiment [16], in experiment [17] and in [18] was “inactive” in each case.
On to `Clc1ccc(COC(Cn2ccnc2)c2ccc(Cl)cc2Cl)c(Cl)c1` (stereo not drawn), for which the Potency in [6] is 5.73 µM (active); in experiment [7], 3.16 µM (active); in [8], 3.55 µM (active).
Consider `CS(=O)(=O)c1ccc(C2=C(c3ccccc3)C(=O)OC2)cc1`, for which the compound was called inactive in experiment [1], in [19], in [20], in experiment [12] and in experiment [14]. The Potency entry in [3], in [4], in [5], in experiment [7], in [8] and in experiment [9] was “inactive” in each case. In addition, the Potency result in experiment [10], in [11], in experiment [13], in experiment [15], in [16] and in experiment [17] was “inactive” in each case. Besides, the Potency entry in experiment [18] was “inactive”.
In the case of `N#Cc1c(N(CC(=O)O)CC(=O)O)sc(C(=O)O)c1CC(=O)O`, the outcome in experiment [1], in experiment [19], in experiment [20], in [12] and in experiment [14] was inactive. For the same compound, the Potency entry in experiment [2], in experiment [3], in [4], in experiment [5], in [6] and in experiment [7] was “inactive” each time. Besides, the Potency entry in [8], in experiment [9], in experiment [10], in experiment [11], in [13] and in experiment [15] was “inactive” throughout. Further, the Potency entry in experiment [16], in [17] and in experiment [18] was “inactive” in each case.
For `NS(=O)(=O)c1cc(Cl)c(Cl)c(S(N)(=O)=O)c1`, the outcome in [1], in experiment [19], in experiment [20], in [12] and in experiment [14] was inactive. For the same compound, the Potency result in [2], in experiment [3], in [4], in experiment [5], in [6] and in [7] was “inactive” throughout. For the same compound, the Potency result in experiment [8], in experiment [9], in experiment [10], in [11], in experiment [13] and in experiment [15] was “inactive” throughout. Moreover, the Potency entry in [16], in [17] and in [18] was “inactive” in each case.
Regarding `N#CC(c1ccc(Cl)cc1)c1c(Cl)cc(-n2ncc(=O)[nH]c2=O)cc1Cl` (stereo not drawn), the compound was called inactive in [1], in experiment [19], in experiment [20], in experiment [12] and in [14]. Also, the Potency result in experiment [2], in [3], in [4], in [5], in experiment [6] and in experiment [7] was “inactive” each time. Moreover, the Potency result in experiment [8], in experiment [9], in experiment [10], in [11], in experiment [13] and in experiment [15] was “inactive” throughout. Also, the Potency entry in [16], in experiment [17] and in experiment [18] was “inactive” throughout.
Turning to `CN1CC(=O)N2C(Cc3c([nH]c4ccccc34)[C@H]2c2ccc3c(c2)OCO3)C1=O` (stereo partly drawn), the compound was classed as inactive in experiment [1], in experiment [19], in experiment [20], in experiment [12] and in experiment [14]. Further, the Potency entry in experiment [2], in experiment [3], in experiment [4], in [5], in experiment [6] and in experiment [7] was “inactive” throughout. Further, the Potency result in experiment [8], in experiment [9], in experiment [10], in experiment [11], in [15] and in experiment [16] was “inactive” throughout. Further, the Potency entry in experiment [17] and in [18] was “inactive” each time.
Turning to `COc1cc2c(cc1OC)CC(=O)N(CCCN(C)C[C@H]1Cc3cc(OC)c(OC)cc31)CC2`, the compound was called inactive in [1], in experiment [19], in experiment [20], in experiment [12] and in experiment [14]. Further, the Potency result in experiment [2], in [3], in experiment [4], in [5], in experiment [6] and in [7] was “inactive” in each case. The Potency result in experiment [9], in experiment [10], in [11], in experiment [13], in [15] and in experiment [16] was “inactive” each time. Further, the Potency result in experiment [17] and in experiment [18] was “inactive” in each case.
Take `C=C1c2cccc(O)c2C(O)=C2C(=O)[C@@]3(O)C(O)=C(C(N)=O)C(=O)[C@@H](N(C)C)[C@@H]3[C@@H](O)[C@H]12`: the call in [1], in [19], in experiment [20], in experiment [12] and in experiment [14] was inactive. For the same compound, the Potency entry in experiment [2], in [3], in [4], in [5], in [6] and in experiment [7] was “inactive” throughout. Besides, the Potency entry in [9], in [10], in experiment [11], in experiment [15], in experiment [16] and in [17] was “inactive” each time. Further, the Potency result in experiment [18] is “inactive”.

The record behind these values is PubChem BioAssay (NCATS).
